# From PubChem BioAssay (Tox21)
# Several values for one entry are separate records, joined by “and”; a condition that tells them apart may be missing. Identical values can stand only once. Records with an inconclusive call do not appear. Unmarked numbers belong to inactive results. Activity calls are given as the source filed them. Calls come from the whole dose curve; as a rule, active = well fitted inhibition curve with a large enough effect in the signal ratio in the repeat runs (not every such curve was filed as active); inconclusive = weak or mixed curves, or effect the other way; inactive = no such curve, though single readings can be large or run the other way; the % refers to the signal ratio.
# Biological target: Glucocorticoid receptor (Homo sapiens) (UniProt P04150)
# Sequence (P04150 whole entry, looked up): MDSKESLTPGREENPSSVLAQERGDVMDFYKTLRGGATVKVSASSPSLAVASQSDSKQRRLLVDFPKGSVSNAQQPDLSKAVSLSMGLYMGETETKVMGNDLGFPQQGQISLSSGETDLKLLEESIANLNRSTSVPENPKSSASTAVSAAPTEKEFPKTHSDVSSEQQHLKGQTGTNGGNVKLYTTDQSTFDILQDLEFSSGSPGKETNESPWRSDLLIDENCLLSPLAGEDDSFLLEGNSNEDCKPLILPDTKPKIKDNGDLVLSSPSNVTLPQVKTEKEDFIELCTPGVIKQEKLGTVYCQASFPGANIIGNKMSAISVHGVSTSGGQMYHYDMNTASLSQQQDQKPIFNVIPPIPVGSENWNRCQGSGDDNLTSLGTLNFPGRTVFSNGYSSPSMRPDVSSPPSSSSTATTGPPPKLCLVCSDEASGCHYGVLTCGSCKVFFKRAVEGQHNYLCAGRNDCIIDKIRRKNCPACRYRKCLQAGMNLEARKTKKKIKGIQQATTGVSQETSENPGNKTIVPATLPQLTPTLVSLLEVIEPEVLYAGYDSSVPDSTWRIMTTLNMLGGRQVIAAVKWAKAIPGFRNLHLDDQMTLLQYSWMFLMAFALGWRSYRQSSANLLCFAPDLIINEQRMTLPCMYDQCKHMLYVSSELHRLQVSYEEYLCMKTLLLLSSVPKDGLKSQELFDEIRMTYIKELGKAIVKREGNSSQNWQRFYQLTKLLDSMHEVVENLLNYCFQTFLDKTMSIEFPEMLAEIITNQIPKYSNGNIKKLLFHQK
# Test: qHTS assay to identify small molecule antagonists of the glucocorticoid receptor (GR) signaling pathway (AID 720692)
# Details: GR-bla HeLa, beta-lactamase FRET ratio, dexamethasone-stimulated, 18 h; series mostly up to 58.5 µM; activity change, negative = inhibition: at the top concentration
# From the text: U.S. Tox21 Program National Center for Advancing Translational Sciences [NCATS] NIH Chemical Genomics Center [NCGC] U.S. Environmental Protection Agency [EPA] National Institutes of Environmental Health Sciences [NIEHS] National Toxicology Program [NTP] U.S. Food and Drug Administration [FDA] Tox21 Assay Overview: The Glucocorticoid receptor (GR) is one of the members of the nuclear receptor family of ligand-dependent transcription factors. GR plays a critical role in carbohydrate, protein and lipid metabolisms and programmed cell death. CellSensor GR-bla HeLa cell line (Invitrogen) contains a beta-lactamase reporter gene under the control of the glucocorticoid response element stably integrated into HeLa cells, a cervical cancer cell line that expresses glucocorticoid receptor. The activation of the reporter gene under culture conditions can be detected by fluorescence intensity. This cell line has been used to screen the Tox21 10K compound library and to identify the compounds that inhibit the GR signaling.
# Tox21 Assay Protocol Summary: The GR-bla HeLa cells were dispensed at 1500 cells/5 ul/well in 1536-well black wall/clear bottom plates using a Multidrop Combi (ThermoFisher Scientific, Waltham, MA) dispenser. After the assay plates were incubated at a 37 C/5% CO2 incubator for 4 hours, 23 nL of compounds dissolved in DMSO, positive controls or DMSO only was transferred to the assay plate by a pintool station (Kalypsys, San Diego, CA), followed by addition of 1 uL of dexamethasone (5 nM, final concentration in the well). The plates were incubated at 37 C for 18 hours. After 1 uL of LiveBLAzerTM B/G FRET substrate was added using a Flying Reagent Dispenser (Aurora Discovery, San Diego, CA), the plates were incubated at room temperature for 2 hours, and fluorescence intensity was measured by an Envision plate reader (PerkinElmer, Shelton, CT).
# % is set by controls: 0 for no effect and ±100 for the full control effect; potency is the fitted concentration of half-maximal effect.
Structure (SMILES),"activity change, negative = inhibition",Potency
CCCCCCCCP(=O)(O)O,-0.184%,–
O=C(Cc1ccccc1)c1ccccc1,23.9%,–
CCCCC(CC)COC(=O)c1c(Br)c(Br)c(Br)c(Br)c1C(=O)OCC(CC)CCCC (stereo not given),1.48%,–
O=C(O)C(F)(F)C(F)(F)C(F)(F)C(F)(F)C(F)(F)C(F)(F)C(F)(F)C(F)(F)F,-25.4%,–
NP(N)(=O)NC(=O)c1ccc(F)cc1,4.35%,–
CCCC[N+]1(C)[C@@H]2CC(OC(=O)[C@H](CO)c3ccccc3)C[C@H]1[C@@H]1O[C@@H]12 (stereo not given in full),0.374%,–
NC(=O)CF,-4.86%,–
CC(=O)NNc1ccccc1,–,10.9 µM (active)
COCc1cnc(C2=NC(C)(C(C)C)C(=O)N2)c(C(=O)O)c1 (stereo not given),0.94%,–
CN1CC[C@]23c4c5ccc(O)c4O[C@H]2[C@@H](O)C=C[C@H]3[C@H]1C5,-3.49%,–
O=[N+]([O-])c1cc(Cl)c(Cl)cc1Cl,-21.3%,–
Cc1cnc(C2=NC(C)(C(C)C)C(=O)N2)c(C(=O)O)c1 (stereo not given),1.07%,–
CCC1CCC(=O)O1 (stereo not given),1.38% [at 78.9 µM],–
CCCBr,-1.77%,–
OC[P+](CO)(CO)CO,–,inactive
CC(C)CCCCCCCOC(=O)c1ccccc1C(=O)OCCCCCCCC(C)C,3.39%,–
CCOC(=O)C1OC1(C)c1ccccc1 (stereo not given),3.79% [at 78.9 µM],–
CC(C)(c1ccccc1)c1cc(-n2nc3ccccc3n2)c(O)c(C(C)(C)c2ccccc2)c1,-2.49%,–
O=C(N/N=C/c1ccc([N+](=O)[O-])o1)c1cc([N+](=O)[O-])cc([N+](=O)[O-])c1O,-9.97%,–
C=CC(=O)OCC,-0.418% [at 78.9 µM],–

Structure (SMILES),"activity change, negative = inhibition",Potency
CC(C)(C)OOC(C)(C)CCC(C)(C)OOC(C)(C)C,1.36%,–
C=C(C)C(=O)OCCCCOC(=O)C(=C)C,4.62%,–
CC(Cc1ccccc1)NCc1ccccc1Cl (stereo not given),-4.68%,–
Cc1nnc(-c2ccccc2)c(=O)n1N,-0.715%,–
O=C(CCl)CCl,–,43.6 µM (active)
CN(C)N,9.01%,–
CC(O)CN1CCN(CC(=O)[O-])CCN(CC(=O)[O-])CCN(CC(=O)[O-])CC1.[Gd+3] (stereo not given),–,inactive
CCOP(=O)(O)C(N)=O,-9.48%,–
C#C[C@]1(O)CC[C@H]2[C@@H]3CCC4=CC(=O)CCC4=C3C=C[C@@]21CC,–,0.379 µM (active)
N#CC(C#N)=C(C#N)C#N,-12.2% [at 78.9 µM],–
CCCCCCCCCCCCN(C)C,0.402%,–
CCCCCCCCCCCCCCCl,11.4% [at 78.9 µM],–
O=[N+]([O-])/C=C/c1ccccc1,–,15.7 µM (active) and 17.4 µM (active)
Cc1nc(N(C)C)nc(OC(=O)N(C)C)c1C,-3.23%,–
O=C(NCNC(=O)NC1C(=O)NC(=O)N1CO)NC1C(=O)NC(=O)N1CO (stereo not given),–,inactive
ClCc1ccccc1Cl,11.4% [at 78.9 µM],–
CC(C)C1(C)N=C(c2ncccc2C(=O)O)NC1=O (stereo not given),0.506%,–
CC[N+]1(C)CCCC(OC(=O)C(O)(c2ccccc2)c2ccccc2)C1 (stereo not given),11.7%,–
Oc1cccc(Cl)c1,1.21%,–
CCOC(=O)c1cn2nc(OP(=S)(OCC)OCC)cc2nc1C,-0.468%,–
